The results in this text go back to PubChem BioAssay (NCATS).

In assay [1] the target is Bile acid receptor (Homo sapiens) (UniProt Q96RI1). The assay can be described thus: qHTS assay for small molecule antagonists of farnesoid X receptor signaling (AID 588526). Further: potency means the concentration at half of the fitted maximal effect. The method in brief:
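Concentration-response titrations were fitted to the Hill equation for half-maximal inhibition and maximal response, with data normalised to 50 uM chenodeoxycholic acid and DMSO control wells. Cells: FXR-UAS-bla HEK293T, dialyzed FBS.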
On the technique in general: qHTS replaces the single test concentration by a dilution series.

Assay [2] has the same target. The assay is described as follows: qHTS assay for small molecule agonists of farnesoid X receptor signaling (AID 588527).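 Further: series mostly up to about 77 µM; 0% = vehicle basal and 100% = reference agonist.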 As to conditions: HEK293T FXR-UAS-bla, beta-lactamase ratio, 16 h; activation: stronger effect = higher value. The procedure, abridged: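 Read-out: beta-lactamase reporter fluorescence with CCF4 substrate in GeneBLAzer FXR-UAS-bla HEK293T cells, after 16 h compound exposure at 37 C. Response scaled between DMSO basal (0%) and chenodeoxycholic acid at 100 uM (100%).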

The target of assay [3] is Peroxisome proliferator-activated receptor delta (Homo sapiens) (UniProt Q03181). The assay can be described thus: qHTS assay for small molecule agonists of peroxisome proliferator-activated receptor delta signaling (AID 588534).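 Further: 0% = DMSO basal wells and 100% = positive control agonist at 10 µM.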 The procedure, abridged: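 Agonist-mode beta-lactamase reporter readout (CCF4 dye, 2 h at RT) after 18 h at 37 °C exposure to a titration; Hill-equation fitting gave EC50 and maximal response.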

The target of assay [4] is Vitamin D3 receptor (Homo sapiens) (UniProt P11473). The assay is described as follows: qHTS assay for small molecule agonists of vitamin D receptor signaling (AID 588543).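 Further: 0% = DMSO basal and 100% = reference agonist control.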 The procedure, abridged:
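GeneBLAzer VDR-UAS-bla HEK293T cells in 2% charcoal-stripped FBS medium were dosed with compound titrations for 16 h at 37 °C; CCF4 β-lactamase readout (405 nm ex, 460/530 nm em). EC50 and efficacy from Hill fits, normalized to 50 nM calcitriol (100%) and DMSO (0%).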

Assay [5] has as its target Retinoic acid receptor RXR-alpha (Homo sapiens) (UniProt P19793). The assay can be described thus: qHTS assay for small molecule agonists of retinoid X receptor alpha signaling (AID 588544).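 Further: 0% = DMSO basal wells and 100% = reference agonist.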
Assay [6] is described as follows: qHTS assay for small molecule antagonists of retinoid X receptor alpha signaling (AID 588546; active means well fitted inhibition curve with a large enough effect in the signal ratio, with a control signal flat, not every such curve was filed as active; the % refers to the signal ratio; further: potency means the concentration at half of the fitted maximal effect;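 on max response: cells stimulated with 9-cis-retinoic acid as agonist; on the % scale 0 is the no-effect control and ±100 the full control effect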). As to conditions: HEK293T RXRa-UAS-bla, beta-lactamase ratio, antagonist mode; measured here: W530 green channel, cytotoxicity proxy. The method in brief: (§1)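 Beta-lactamase reporter inhibition, read as CCF4 fluorescence ratio (ex 405, em 460/530 nm) after 2 h at RT. HEK293T UAS-bla cells, 2500/well, were stimulated with 9-cis-RA at 500 or 100 nM final alongside test compound for 18 h at 37 C.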

Assay [7] concerns the target Thyroid hormone receptor beta (Homo sapiens) (UniProt P10828). The assay can be described thus: qHTS assay for small molecule antagonists of thyroid hormone receptor beta signaling (AID 588547; active means well fitted inhibition curve with a large enough effect in the signal ratio, with a control signal flat, not every such curve was filed as active; the % refers to the signal ratio;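 further: cells stimulated with 0.4 nM T3 agonist during compound exposure; series mostly up to about 77 µM; on the % scale 0 is the no-effect control and ±100 the full control effect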). The note with it: TR-UAS-bla HEK293, beta-lactamase ratio, antagonist mode, 18 h. The procedure, abridged: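 TR-UAS-bla GripTite HEK293 cells in 2% charcoal/dextran FBS medium were preincubated 4 h at 37 C, given compound (0.59 nM to 92 uM) plus 0.4 nM T3 (final) for 18 h, then CCF4 for 2 h at RT; Hill fit gave IC50.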

Assay [8] is described as follows: qHTS assay for small molecule agonists of the antioxidant response element (ARE) signaling pathway (AID 651741; active means well fitted activation curve with a large enough effect in the signal ratio; the % refers to the signal ratio; further: potency means the concentration at half of the fitted maximal effect; on activation: % of control where 0% means no effect). The method in brief:
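Reporter: beta-lactamase under ARE, stably in HepG2. Exposure: 16 h, 37 C, compounds delivered in DMSO by pin tool after 5 h cell preincubation. Readout: FRET substrate fluorescence after 2 h at RT.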

A short description of assay [9]: qHTS assay for environmental chemicals that activate the Aryl hydrocarbon Receptor (AhR) signaling pathway (AID 651777; active means well fitted curve in the direction sought with a large enough effect; an effect the other way counts as inactive or inconclusive; further: % of control where 0% means no effect; nearly all actives have a fitted effect of over 15% in size). As to conditions: 1A2-DRE human hepatoma cells, luciferase, 24 h; activation: stronger effect = higher value. The method in brief:
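Measured luciferase activity, read 30 min after One-Glo addition at room temperature, from human hepatoma cells bearing a dioxin response element–CYP1A2 promoter reporter and exposed to compound for 24 hr at 37 C.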

Assay [10] deals with Peroxisome proliferator-activated receptor alpha (Homo sapiens) (UniProt Q07869). The assay can be described thus: qHTS assay for small molecule agonists of the peroxisome proliferator-activated receptor alpha (PPARalpha) signaling pathway (AID 651778; active means well fitted curve in the direction sought with a large enough effect; an effect the other way counts as inactive or inconclusive; further: % of control where 0% means no effect). The note with it: PathHunter PPARalpha complementation, chemiluminescence, 6 h; max response: stronger effect = higher value. The method in brief: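 Cells plated at 2,000/well and held overnight at 37 C, 5% CO2, then compound added by pin tool for 6 hr; after PathHunter detection reagent and 60 min at room temperature, chemiluminescence from enzyme complementation was read.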

The nature of assay [11]: qHTS assay for small molecule agonists of the antioxidant response element (ARE) signaling pathway measured by Nrf2-dependant transcriptional activity (AID 720636; active means well fitted curve in the direction sought with a large enough effect in the repeat runs; an effect the other way counts as inactive or inconclusive;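 further: HepG2 cells with an ARE-driven luciferase reporter; % of control where 0% means no effect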). The procedure, abridged:
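In HepG2 cells engineered with an Nrf2-responsive luciferase gene, ARE induction was quantified as luminescence after 16 hr compound treatment at 37 C.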

Assay [12] is described as follows: qHTS assay for small molecule agonists of the antioxidant response element (ARE) signaling pathway measured by Nrf2-dependant transcriptional activity - cell viability counter screen (AID 720653; active means well fitted curve in the direction sought with a large enough effect in the repeat runs; an effect the other way counts as inactive or inconclusive; further: on the % scale 0 is the no-effect control and ±100 the full control effect). As to conditions: ARE-bla HepG2 viability, CellTiter-Glo ATP luminescence, 16 h; max response: stronger effect = lower value. The procedure, abridged: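 ARE-bla HepG2 cells (2,000/well) rested 5 hrs at 37C/5% CO2, then exposed to compounds in DMSO for 16 hrs. Viability was read in the same wells as intracellular ATP by luminescence, 30 min at room temperature after reagent addition.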

A short description of assay [13]: qHTS assay for cell viability of HEK293 cells (AID 743288; active means well fitted curve in the direction sought with a large enough effect; an effect the other way counts as inactive or inconclusive; further: on the % scale 0 is the no-effect control and ±100 the full control effect; nearly all actives have a fitted effect of over 50% in size). The note with it: ATP luminescence (CellTiter-Glo), 18 h; max response: stronger effect = lower value. The method in brief: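 After 18 h compound exposure at 37 C, parental HEK293 cells (2,000/well) are lysed with CellTiter-Glo and luminescence is read following 30 min at room temperature.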
Assay [14] is described as follows: qHTS assay for cell viability of the p53RE-bla HCT-116 cell line (AID 743292; active means well fitted curve in the direction sought with a large enough effect; an effect the other way counts as inactive or inconclusive; further: on the % scale 0 is the no-effect control and ±100 the full control effect; nearly all actives have a fitted effect of over 55% in size). The method in brief: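 Intracellular ATP of p53RE-bla HCT-116 cells measured by luciferase luminescence following 16 h compound incubation at 37 C; DMSO-only wells served as vehicle controls.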
Assay [15] concerns the target Nuclear receptor subfamily 1 group I member 2 (Rattus norvegicus) (UniProt Q9R1A7). The assay is described as follows: qHTS assay for small molecule activators of the rat pregnane X receptor (rPXR) signaling pathway (AID 651751; call rule not given here; further: 0% is about no effect). As to conditions: rPXR reporter cells, luciferase (One-Glo), 24 h.
Assay [16] addresses Thyroid hormone receptor beta (Homo sapiens) (UniProt P10828). The assay is described as follows: qHTS assay for small molecule agonists of thyroid hormone receptor beta signaling (AID 588545).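 Further: 0% = DMSO only and 100% = 10 nM T3.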 The procedure, abridged:
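TR-UAS-bla-GripTite HEK 293 cells in medium with 2% charcoal/dextran FBS, 0.1 mM NEAA and 1 mM sodium pyruvate were treated with titrated compounds for 18 hrs at 37 C. Beta-lactamase reporter was read with CCF4 dye (ex 405, em 460/530 nm); EC50 from Hill fits.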

Assay [17] deals with Retinoic acid receptor RXR-alpha (Homo sapiens) (UniProt P19793). The assay can be described thus: qHTS assay for small molecule antagonists of retinoid X receptor alpha signaling (AID 588546). Further: potency means the concentration at half of the fitted maximal effect.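 On max response: cells stimulated with 9-cis-retinoic acid as agonist; on the % scale 0 is the no-effect control and ±100 the full control effect.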 As to conditions: HEK293T RXRa-UAS-bla, beta-lactamase ratio, antagonist mode. The procedure, abridged: as §1
The nature of assay [18]: qHTS assay for small molecule activators of the p53 signaling pathway (AID 651743; active means well fitted activation curve with a large enough effect in the signal ratio, not every such curve was filed as active; the % refers to the signal ratio; further: series mostly up to about 92 µM; % of control where 0% means no effect). As to conditions: HCT-116 p53RE-bla, beta-lactamase FRET ratio, 16 h; activation: stronger effect = higher value. The procedure, abridged: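 Agonist-mode quantitative HTS in HCT-116 cells carrying a p53-response-element beta-lactamase reporter; 16 h compound treatment at 37 C, then FRET substrate loading for 2 h at room temperature and fluorescence read.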

Assay [19] in a line: qHTS assay for small molecule antagonists of peroxisome proliferator-activated receptor delta signaling (AID 588535; active means well fitted inhibition curve with a large enough effect in the signal ratio, with a control signal flat, not every such curve was filed as active; the % refers to the signal ratio;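 on max response: cells co-treated with a PPAR-delta agonist as stimulator during compound exposure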). As to conditions: HEK293T PPARd-UAS-bla, beta-lactamase FRET ratio, 18 h; 460 nm channel. The method in brief: (§2)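 Inhibition of PPAR-delta response element-driven beta-lactamase expression is measured in HEK293T cells exposed to a compound titration series for 18 hrs at 37 C. Half-maximal inhibition comes from Hill equation fitting.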

Assay [20] addresses Peroxisome proliferator-activated receptor delta (Homo sapiens) (UniProt Q03181). Described as above. The method in brief: as §2

Records with an inconclusive call do not appear. Calls of active or inactive are those of the source. Unless noted, the call rests on the fitted dose curve.

Retinoic acid receptor RXR-alpha (Homo sapiens), sequence (P19793 whole entry, looked up): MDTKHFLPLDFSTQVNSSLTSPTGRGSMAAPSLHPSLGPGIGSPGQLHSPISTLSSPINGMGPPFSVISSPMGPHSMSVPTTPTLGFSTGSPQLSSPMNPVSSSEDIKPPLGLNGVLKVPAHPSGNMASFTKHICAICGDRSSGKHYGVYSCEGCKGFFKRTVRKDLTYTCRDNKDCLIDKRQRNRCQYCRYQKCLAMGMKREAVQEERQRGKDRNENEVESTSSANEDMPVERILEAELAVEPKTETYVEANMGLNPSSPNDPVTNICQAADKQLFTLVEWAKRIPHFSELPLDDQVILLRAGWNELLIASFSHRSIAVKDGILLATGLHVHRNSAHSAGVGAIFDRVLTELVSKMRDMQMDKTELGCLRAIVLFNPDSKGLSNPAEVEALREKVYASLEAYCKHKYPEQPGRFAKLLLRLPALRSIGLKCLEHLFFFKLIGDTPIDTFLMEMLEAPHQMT
Peroxisome proliferator-activated receptor alpha (Homo sapiens), sequence (Q07869 whole entry, looked up): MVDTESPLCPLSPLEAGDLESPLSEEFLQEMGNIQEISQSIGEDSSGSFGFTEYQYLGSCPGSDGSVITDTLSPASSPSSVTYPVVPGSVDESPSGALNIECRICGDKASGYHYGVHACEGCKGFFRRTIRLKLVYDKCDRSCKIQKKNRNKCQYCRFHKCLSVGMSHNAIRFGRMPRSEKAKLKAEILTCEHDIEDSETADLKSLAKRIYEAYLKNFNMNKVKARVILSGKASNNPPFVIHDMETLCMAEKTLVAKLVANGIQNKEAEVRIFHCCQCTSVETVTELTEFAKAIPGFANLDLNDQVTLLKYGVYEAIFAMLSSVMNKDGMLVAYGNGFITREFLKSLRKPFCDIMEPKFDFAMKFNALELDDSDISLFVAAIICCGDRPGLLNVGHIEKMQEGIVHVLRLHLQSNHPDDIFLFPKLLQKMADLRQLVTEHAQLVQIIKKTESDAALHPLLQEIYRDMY
Peroxisome proliferator-activated receptor delta (Homo sapiens), sequence (Q03181 whole entry, looked up): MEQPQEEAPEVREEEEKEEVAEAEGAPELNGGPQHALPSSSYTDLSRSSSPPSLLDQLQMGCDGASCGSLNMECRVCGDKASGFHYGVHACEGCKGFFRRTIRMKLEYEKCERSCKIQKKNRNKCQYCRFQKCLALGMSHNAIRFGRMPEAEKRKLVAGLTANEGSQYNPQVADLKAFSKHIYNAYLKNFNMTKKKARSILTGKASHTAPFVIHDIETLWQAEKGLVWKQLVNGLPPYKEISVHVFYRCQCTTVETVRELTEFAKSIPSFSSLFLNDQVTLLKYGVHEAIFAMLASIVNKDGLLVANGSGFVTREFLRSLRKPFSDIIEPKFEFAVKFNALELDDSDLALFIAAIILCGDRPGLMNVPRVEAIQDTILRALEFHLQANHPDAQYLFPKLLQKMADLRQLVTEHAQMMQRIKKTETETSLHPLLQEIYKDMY
Nuclear receptor subfamily 1 group I member 2 (Rattus norvegicus), sequence (Q9R1A7 whole entry, looked up): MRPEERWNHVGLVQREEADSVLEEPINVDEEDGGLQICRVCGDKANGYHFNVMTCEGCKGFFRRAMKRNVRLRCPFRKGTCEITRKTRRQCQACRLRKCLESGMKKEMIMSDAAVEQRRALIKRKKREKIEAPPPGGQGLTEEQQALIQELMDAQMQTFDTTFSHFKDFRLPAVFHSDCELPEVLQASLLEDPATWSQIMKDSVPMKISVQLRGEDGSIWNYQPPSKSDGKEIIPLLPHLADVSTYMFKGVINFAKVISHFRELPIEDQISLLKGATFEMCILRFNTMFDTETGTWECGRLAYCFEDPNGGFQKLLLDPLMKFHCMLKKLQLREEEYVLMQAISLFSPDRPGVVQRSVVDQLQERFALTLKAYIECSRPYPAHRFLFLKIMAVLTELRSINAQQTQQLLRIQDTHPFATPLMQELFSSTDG
Thyroid hormone receptor beta (Homo sapiens), sequence (P10828 whole entry, looked up): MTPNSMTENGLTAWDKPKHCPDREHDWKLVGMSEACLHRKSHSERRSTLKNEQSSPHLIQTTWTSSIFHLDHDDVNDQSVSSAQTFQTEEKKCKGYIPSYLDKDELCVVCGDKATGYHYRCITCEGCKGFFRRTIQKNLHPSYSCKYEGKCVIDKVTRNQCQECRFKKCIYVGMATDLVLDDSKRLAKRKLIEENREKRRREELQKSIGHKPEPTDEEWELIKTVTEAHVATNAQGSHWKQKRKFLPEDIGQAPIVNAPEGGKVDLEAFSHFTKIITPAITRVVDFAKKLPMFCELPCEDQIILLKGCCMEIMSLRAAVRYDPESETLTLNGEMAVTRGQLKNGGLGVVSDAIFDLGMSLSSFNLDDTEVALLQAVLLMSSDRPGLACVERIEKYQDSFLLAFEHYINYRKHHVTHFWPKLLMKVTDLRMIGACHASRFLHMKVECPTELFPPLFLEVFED
Bile acid receptor (Homo sapiens), sequence (Q96RI1 whole entry, looked up): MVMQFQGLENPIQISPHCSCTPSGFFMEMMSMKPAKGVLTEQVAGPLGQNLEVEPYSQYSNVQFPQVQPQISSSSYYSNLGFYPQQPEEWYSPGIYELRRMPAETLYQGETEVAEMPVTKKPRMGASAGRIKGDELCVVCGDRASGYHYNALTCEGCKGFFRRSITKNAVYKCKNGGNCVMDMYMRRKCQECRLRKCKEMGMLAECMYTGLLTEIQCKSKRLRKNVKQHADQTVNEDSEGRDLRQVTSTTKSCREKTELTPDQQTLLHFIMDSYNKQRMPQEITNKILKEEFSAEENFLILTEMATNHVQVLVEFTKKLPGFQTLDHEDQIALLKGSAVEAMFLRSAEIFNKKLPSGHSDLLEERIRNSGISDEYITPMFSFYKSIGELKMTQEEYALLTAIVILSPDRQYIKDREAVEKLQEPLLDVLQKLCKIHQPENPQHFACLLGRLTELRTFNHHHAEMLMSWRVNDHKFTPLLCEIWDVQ
Vitamin D3 receptor (Homo sapiens), sequence (P11473 whole entry, looked up): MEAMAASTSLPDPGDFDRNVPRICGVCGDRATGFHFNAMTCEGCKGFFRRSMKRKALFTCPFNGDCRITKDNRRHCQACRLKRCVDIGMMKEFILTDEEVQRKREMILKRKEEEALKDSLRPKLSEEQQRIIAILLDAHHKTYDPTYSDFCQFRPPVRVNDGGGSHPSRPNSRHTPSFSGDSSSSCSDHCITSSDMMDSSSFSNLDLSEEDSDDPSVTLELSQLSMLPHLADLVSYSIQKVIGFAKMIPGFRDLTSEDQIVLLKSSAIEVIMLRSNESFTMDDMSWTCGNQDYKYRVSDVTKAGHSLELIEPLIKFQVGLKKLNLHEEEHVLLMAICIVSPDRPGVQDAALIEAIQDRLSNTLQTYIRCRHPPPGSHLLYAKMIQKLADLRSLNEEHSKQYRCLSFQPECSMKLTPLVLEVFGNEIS

With `COc1nn(C(=O)NS(=O)(=O)c2ccccc2OC(F)(F)F)c(=O)n1C`, the Potency entry in assay [1], in assay [5], in [8], in assay [11] and in assay [14] was “inactive” in each case. Also, the activation was 1.22% (inactive) in assay [2] and 1.39% (inactive) in [9]. The compound was called inactive in assay [3] and in assay [4]. Also, the max response in assay [6] was -2.65%; in [10], -1.08% (inactive); in [12], 3.81% (inactive); in [13] it was -3.61% (inactive); in assay [15], 1.31% (inactive). In assay [7], the activity change % (negative = inhibition) is 8.96% (inactive).

Consider `CC1COC(Cn2cncn2)(c2ccc(Oc3ccc(Cl)cc3)cc2Cl)O1` (stereo unspecified), for which the Potency in [1] is 44.7 µM (active); in assay [17] it was 39.8 µM (active); in assay [8], 15.4 µM (active). The activation is 3.21% (inactive) in [2], 12.1% (inactive) in assay [18] and 14.3% (inactive) in assay [9]. Also, the Potency entry in assay [16] and in [14] was “inactive” each time. Besides, the max response in assay [6] is 9.03%; in assay [10] it was 6.01% (inactive); in assay [13], -29.8% (inactive); in assay [15] it was -12.8% (inactive).

For the compound `Cc1cc(C2CC2)nc(Nc2ccccc2)n1`, the Potency entry in assay [1], in assay [20], in assay [5], in assay [16] and in assay [14] was “inactive” in each case. The activation in assay [2] is -4.1% (inactive). Moreover, the compound was called inactive in assay [3] and in assay [4]. The max response in [19] is 1.7%; in assay [6], -2.59%; in assay [17], -23.3% (inactive); in [10], 5.58% (inactive). In [7], the activity change % (negative = inhibition) was -20% (inactive). Also, the Potency in assay [8] was 54.5 µM (active).

Regarding `COCC(=O)N(c1c(C)cccc1C)N1CCOC1=O`, the Potency entry in assay [1], in [20], in [5], in [16], in [8] and in assay [11] was “inactive” throughout. The Potency result in [14] is “inactive”. In addition, the activation in assay [2] is -0.109% (inactive). Moreover, the outcome in assay [3] and in assay [4] was inactive. The max response was -6.17% in assay [19]; -10.4% in assay [6]; 4.82% (inactive) in assay [17]; 0.278% (inactive) in [10]; 1.06% (inactive) in assay [12]; 2.38% (inactive) in assay [13]. In [15], the max response is 3.21% (inactive).

On to `O=[N+]([O-])c1ccc(Nc2ccccc2)cc1`, for which the Potency entry in assay [1], in assay [16] and in [14] was “inactive” in each case. Also, the figures for the activation in assay [2] and in assay [9] were 0.7% (inactive) and 5.27% (inactive), respectively. In addition, the result in [4] was inactive. Also, the max response was -4.45% in assay [6]; -16.2% (inactive) in [17]; -1.55% (inactive) in assay [10]; -13.2% (inactive) in [12]; 1.82% (inactive) in assay [13]. Moreover, in assay [7], the activity change % (negative = inhibition) was -15.7% (inactive). The Potency in assay [8] was 48.6 µM (active).
